Experimental data: PubChem BioAssay
For some assays here: Results with a measured potency or affinity are listed apart. The source made the active and inactive calls. Unless noted, how the calls were made is not given here.

Each molecule was assayed against Protein kinase 7 (PK7), Plasmodium falciparum 3D7 (PF3D7_0213400) (UniProt Q7YTF7) (assay: inhibition of Plasmodium PK7 catalytic activity – biochemical, TCAMS antimalarial set, Kinase-Glo luminescence (AID 1159587)). Details: recombinant PfPK7, Kinase-Glo ATP depletion luminescence.
Chain of Protein kinase 7 (PK7), Plasmodium falciparum 3D7 (PF3D7_0213400) (Q7YTF7 1-343): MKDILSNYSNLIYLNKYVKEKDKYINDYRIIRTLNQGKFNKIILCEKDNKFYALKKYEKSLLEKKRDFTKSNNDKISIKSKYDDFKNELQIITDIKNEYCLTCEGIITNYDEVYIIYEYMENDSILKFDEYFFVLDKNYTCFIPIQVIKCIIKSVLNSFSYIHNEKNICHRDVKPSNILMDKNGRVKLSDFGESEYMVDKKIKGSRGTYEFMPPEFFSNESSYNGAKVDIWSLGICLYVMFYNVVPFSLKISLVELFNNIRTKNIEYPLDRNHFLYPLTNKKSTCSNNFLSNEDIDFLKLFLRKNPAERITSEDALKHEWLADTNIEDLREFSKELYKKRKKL

outcome, inactive:
O=C(N[C@@H](Cc1ccccc1)C(=O)NCCN1CCCCC1)c1ccc(O)c(-c2cccc(C(F)(F)F)c2)c1
Cc1cc(N(C)C)nc(Nc2ccc(NC(=O)c3ccc(Br)o3)cc2)n1
N#Cc1ccc(N[C@@H](CC2CCCCC2)C(=O)NCc2cc(F)c(F)cc2F)c2ccccc12
O=C(c1cccs1)N1N=C(c2cccs2)CC1c1cccc([N+](=O)[O-])c1 (stereo not given)
O=C(Nc1cccc(Cl)c1Cl)N[C@H]1CCN(CCCCCNC(=O)[C@@H]2C[C@H]2c2ccc(Cl)c(Cl)c2)C1
Clc1cc(Cl)c2cc(CNCCCNc3ccc4ccccc4n3)[nH]c2c1
Cn1cnc2c(Nc3ccncc3)nc(-c3ccc4ccccc4c3)nc21
O=C(Nc1cccc(-c2ccc(-c3nc4ccc(C(F)(F)F)cc4[nH]3)cc2)c1)c1ccncc1
Oc1ccc(CCNCCCCCCNCCc2ccc(Cl)cc2)c(Cl)c1O
COC(=O)c1cccc(CNCc2ccc(-c3ccc(-c4nc5c(C)cccc5[nH]4)cc3)cc2)c1
O=C(c1cc2ccccc2o1)N1CCc2cc3nccc(N4CCN5CCC[C@H]5C4)c3cc21
CN1CCC(N2CCN(Cc3cccc(-c4cccc(-c5nc6ccccc6[nH]5)c4)c3)CC2)CC1
CCCc1cc(C)ccc1OCCCON1C(NC(=O)OCC)=NC(NC(=O)OCC)=NC1(C)C
CCC(CC(C)C(=O)O)=C(c1ccccc1)c1ccccc1 (stereo not given)
COc1cc(Nc2nccc(N3CCC(NC(=O)Nc4ccc5c(c4)OCO5)C3)n2)cc(OC)c1OC (stereo not given)
N#Cc1ccc(C2CCN(CC[C@H](N)Cc3ccc(Cl)s3)CC2)cc1
COc1ccc(N2CCN(c3nc(Nc4ccc(NC(C)=O)cc4)nc(N4CCCC4)n3)CC2)cc1
CCc1ccc(OCCCON2C(N)=NC(N)=NC2(C)C)cc1
CC(C)C(C(=O)n1ncc2c3c(N)nc(N)nc3ccc21)C(C)C
CC(C)CCNCc1ccc(OCc2cccc(COc3ccc(CNCCC(C)C)cc3I)c2)c(I)c1
COc1cc(OC)c(NC(=O)Nc2ccnc3ccccc23)cc1Cl
CCC(O)(C#Cc1c(C)nc(N)nc1N)CC
CC(=O)N(C)/N=C/[C@H](CCc1ccccc1)NC(=O)[C@H](CC(C)C)NC(=O)c1cccc(OCCN2CCOCC2)c1
N#Cc1ccc(-c2ccc(C(=O)NCCCCN3CC=C(c4ccc5c(c4OCC4CC4)CCCC5)CC3)cc2)cc1
CCn1c(Sc2ccc([N+](=O)[O-])c(C#N)c2)nnc1-c1cccc(Cl)c1
CCOC(=O)C1CCN(CCOc2cc(NC(=O)/C=C/c3ccccc3Cl)ccc2Br)CC1
Cc1cc(N2CCN(C)CC2)nc2ccc(NC(=O)Cc3cccc(C(F)(F)F)c3)cc12
N#Cc1ccc(NC(=NCCc2c[nH]c3ccccc23)Nc2ccc(-c3ccccc3)cc2)c(O)c1
O=C(/C=C/c1ccc(Cl)c(Cl)c1)N1CCC(CN2CCC(Cc3nc4ccccc4[nH]3)CC2)CC1
CC(C)C1=C[C@H]2C[C@]3(C4OCCO4)[C@@H]4CC[C@@H](C)[C@H]4C[C@@]2(C(=O)OCC2COCO2)[C@]13C(=O)OC(c1ccccc1)c1ccccc1 (stereo not given in full)
COc1cccc(NC(=O)COc2ccc(C(=O)Nc3nc4ccccc4[nH]3)cc2)c1
O=C(Nc1ccc(OC2CCN(Cc3ccc(F)cc3)C2)c(Cl)c1)c1ccco1 (stereo not given)
Cc1ccc2c(NN=Cc3ccc(Cl)cc3)cc(C)nc2c1
S=C(NN=Cc1ccccn1)NC1C[C@H]2C=C[C@@H]1C2 (stereo not given in full)
Cc1ccc(C)c(S(=O)(=O)Nc2ccc(Br)cc2C(=O)Nc2cccc(C(F)(F)F)c2)c1
CN(CCN(C)CC(O)c1ccc(Cl)c(Cl)c1)CC(O)c1ccc(Cl)c(Cl)c1 (stereo not given)
O=c1c2ccccc2[nH]c2cc(Cl)ccc12
CCC[C@@H]([C@@H](CC1CCC(C)CC1)C(=O)N[C@@H](CCCNc1ncccn1)C(=O)Nc1nccs1)N(O)C=O (stereo not given in full)
CCn1c2ccccc2c2cc(C=NNc3cc(C)nc4ccccc34)ccc21
c1ccc2[nH]c(-c3ccc(-c4ccc(CN5CCC(N6CCCCC6)CC5)cc4)s3)nc2c1

These molecules were tested against Calcium-dependent protein kinase 4 (Plasmodium falciparum (isolate 3D7)) (UniProt Q8IBS5) (assay: PfCDPK4 kinase inhibitors, biochemical, TCAMS library (AID 1159588; cut-off not given, nearly all actives have IC50 up to about 0.91 µM)). Details: recombinant PfCDPK4, Kinase-Glo ATP depletion luminescence.
Chain of Calcium-dependent protein kinase 4 (Plasmodium falciparum (isolate 3D7)) (Q8IBS5 whole entry, looked up): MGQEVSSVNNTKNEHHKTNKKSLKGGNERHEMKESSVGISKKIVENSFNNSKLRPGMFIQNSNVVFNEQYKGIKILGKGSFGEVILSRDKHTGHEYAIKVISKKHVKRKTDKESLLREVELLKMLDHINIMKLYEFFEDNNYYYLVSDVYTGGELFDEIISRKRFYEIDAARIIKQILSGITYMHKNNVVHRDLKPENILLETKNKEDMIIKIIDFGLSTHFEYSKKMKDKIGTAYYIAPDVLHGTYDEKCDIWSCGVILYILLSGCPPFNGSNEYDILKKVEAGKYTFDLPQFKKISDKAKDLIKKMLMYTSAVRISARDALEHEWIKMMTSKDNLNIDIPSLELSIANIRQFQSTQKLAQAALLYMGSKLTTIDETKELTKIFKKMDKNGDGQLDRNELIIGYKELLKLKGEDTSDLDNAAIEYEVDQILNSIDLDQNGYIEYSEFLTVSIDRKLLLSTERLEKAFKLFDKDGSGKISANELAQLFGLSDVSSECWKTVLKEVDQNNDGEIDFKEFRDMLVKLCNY

outcome, inactive:
O=C(N[C@@H](Cc1ccccc1)C(=O)NCCN1CCCCC1)c1ccc(O)c(-c2cccc(C(F)(F)F)c2)c1
Cc1cc(N(C)C)nc(Nc2ccc(NC(=O)c3ccc(Br)o3)cc2)n1
N#Cc1ccc(N[C@@H](CC2CCCCC2)C(=O)NCc2cc(F)c(F)cc2F)c2ccccc12
O=C(c1cccs1)N1N=C(c2cccs2)CC1c1cccc([N+](=O)[O-])c1 (stereo not given)
O=C(Nc1cccc(Cl)c1Cl)N[C@H]1CCN(CCCCCNC(=O)[C@@H]2C[C@H]2c2ccc(Cl)c(Cl)c2)C1
Clc1cc(Cl)c2cc(CNCCCNc3ccc4ccccc4n3)[nH]c2c1
Cn1cnc2c(Nc3ccncc3)nc(-c3ccc4ccccc4c3)nc21
O=C(Nc1cccc(-c2ccc(-c3nc4ccc(C(F)(F)F)cc4[nH]3)cc2)c1)c1ccncc1
Oc1ccc(CCNCCCCCCNCCc2ccc(Cl)cc2)c(Cl)c1O
COC(=O)c1cccc(CNCc2ccc(-c3ccc(-c4nc5c(C)cccc5[nH]4)cc3)cc2)c1
O=C(c1cc2ccccc2o1)N1CCc2cc3nccc(N4CCN5CCC[C@H]5C4)c3cc21
CN1CCC(N2CCN(Cc3cccc(-c4cccc(-c5nc6ccccc6[nH]5)c4)c3)CC2)CC1
CCCc1cc(C)ccc1OCCCON1C(NC(=O)OCC)=NC(NC(=O)OCC)=NC1(C)C
CCC(CC(C)C(=O)O)=C(c1ccccc1)c1ccccc1 (stereo not given)
COc1cc(Nc2nccc(N3CCC(NC(=O)Nc4ccc5c(c4)OCO5)C3)n2)cc(OC)c1OC (stereo not given)
N#Cc1ccc(C2CCN(CC[C@H](N)Cc3ccc(Cl)s3)CC2)cc1
COc1ccc(N2CCN(c3nc(Nc4ccc(NC(C)=O)cc4)nc(N4CCCC4)n3)CC2)cc1
CCc1ccc(OCCCON2C(N)=NC(N)=NC2(C)C)cc1
CC(C)C(C(=O)n1ncc2c3c(N)nc(N)nc3ccc21)C(C)C
CC(C)CCNCc1ccc(OCc2cccc(COc3ccc(CNCCC(C)C)cc3I)c2)c(I)c1
COc1cc(OC)c(NC(=O)Nc2ccnc3ccccc23)cc1Cl
CCC(O)(C#Cc1c(C)nc(N)nc1N)CC
CC(=O)N(C)/N=C/[C@H](CCc1ccccc1)NC(=O)[C@H](CC(C)C)NC(=O)c1cccc(OCCN2CCOCC2)c1
N#Cc1ccc(-c2ccc(C(=O)NCCCCN3CC=C(c4ccc5c(c4OCC4CC4)CCCC5)CC3)cc2)cc1
CCn1c(Sc2ccc([N+](=O)[O-])c(C#N)c2)nnc1-c1cccc(Cl)c1
CCOC(=O)C1CCN(CCOc2cc(NC(=O)/C=C/c3ccccc3Cl)ccc2Br)CC1
Cc1cc(N2CCN(C)CC2)nc2ccc(NC(=O)Cc3cccc(C(F)(F)F)c3)cc12
N#Cc1ccc(NC(=NCCc2c[nH]c3ccccc23)Nc2ccc(-c3ccccc3)cc2)c(O)c1
O=C(/C=C/c1ccc(Cl)c(Cl)c1)N1CCC(CN2CCC(Cc3nc4ccccc4[nH]3)CC2)CC1
CC(C)C1=C[C@H]2C[C@]3(C4OCCO4)[C@@H]4CC[C@@H](C)[C@H]4C[C@@]2(C(=O)OCC2COCO2)[C@]13C(=O)OC(c1ccccc1)c1ccccc1 (stereo not given in full)
COc1cccc(NC(=O)COc2ccc(C(=O)Nc3nc4ccccc4[nH]3)cc2)c1
O=C(Nc1ccc(OC2CCN(Cc3ccc(F)cc3)C2)c(Cl)c1)c1ccco1 (stereo not given)
Cc1ccc2c(NN=Cc3ccc(Cl)cc3)cc(C)nc2c1
S=C(NN=Cc1ccccn1)NC1C[C@H]2C=C[C@@H]1C2 (stereo not given in full)
Cc1ccc(C)c(S(=O)(=O)Nc2ccc(Br)cc2C(=O)Nc2cccc(C(F)(F)F)c2)c1
CN(CCN(C)CC(O)c1ccc(Cl)c(Cl)c1)CC(O)c1ccc(Cl)c(Cl)c1 (stereo not given)
O=c1c2ccccc2[nH]c2cc(Cl)ccc12
CCC[C@@H]([C@@H](CC1CCC(C)CC1)C(=O)N[C@@H](CCCNc1ncccn1)C(=O)Nc1nccs1)N(O)C=O (stereo not given in full)
CCn1c2ccccc2c2cc(C=NNc3cc(C)nc4ccccc34)ccc21
c1ccc2[nH]c(-c3ccc(-c4ccc(CN5CCC(N6CCCCC6)CC5)cc4)s3)nc2c1
